# High-throughput results: PubChem, several laboratories
# HUVEC tox IL1B – cytotoxicity in IL-1B stimulated HUVEC, primary screen, cytotoxicity control for IL-1B NFkB translocation project, imaging, Hoechst nuclear count, IL-1B stimulus; HUVEC cell count loss; AID 845, 2007; cell count reduction, % at 2 µM; hit rate 0.41% among 94,000;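 active means cell count reduction more than 3 SD above the screen-wide mean, cut at about 70% in these data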;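 further: normalized per plate to untreated control cells as the no-loss baseline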
# IL1B NFkB inh – inhibitors of IL-1B driven NFkB p65 nuclear import, primary screen, imaging, HUVEC, IL-1B stimulus, high-content imaging; HUVEC IL-1B NFkB p65 nuclear translocation imaging; inhibition, % at 2 µM; hit rate 0.43% among 94,000;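 active means inhibition above about 30% together with a positive call from visual inspection of the well image, limit read from the data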;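 further: nuclear over cytoplasmic p65 intensity ratio measured by imaging; 0% = IL-1B stimulated DMSO wells and 100% = unstimulated DMSO wells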
# IL1B NFkB pot – enhancers of NFkB p65 translocation in HUVEC – imaging, IL-1B stimulus, high-content imaging, primary screen. HUVEC IL-1B NFkB p65 nuclear translocation imaging. activation, % at 2 µM. hit rate 0.3% among 94,000. AID 819, 2007;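 active means activation above 40%, about the mean plus 3 SD, also judged a hit on visual image review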;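 further: percent activation is computed from the nuclear over cytoplasmic p65 intensity ratio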
# Cav32 inh – Cav3.2 calcium influx blockers – cell-based, Fluo-4 calcium fluorescence, FDSS, MLSMR library, primary screen | B-score at 10 µM | hit rate 4% among 100,000 | Cav3.2-expressing cells; hits give low values;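 active means single-dose well whose peak fluorescence ratio is a statistical outlier from its plate by either plate-standardised score or position-corrected B-score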
# sEH inh – soluble epoxide hydrolase inhibitors, primary screen, biochemical, human sEH; Bifunctional epoxide hydrolase 2 (Homo sapiens), P34913; recombinant human sEH enzymatic activity assay; inhibition, % at 2 µM; hit rate 0.34% among 91,000; in the data active means inhibition above about 80%
# sEH activator – soluble epoxide hydrolase activators, primary screen, biochemical, human sEH | hit rate 0.04% among 91,000 | purified human sEH enzymatic activity, activator screen | activation, % at 2 µM | AID 717, 2007; in the data active means activation above about 37%
# Active calls of the source: *; / = no result given. Rows were chosen to be rich in hits. Some 4.6% of all compounds tested hit in one or more screens of this group.
SMILES,HUVEC tox IL1B,IL1B NFkB inh,IL1B NFkB pot,Cav32 inh,sEH inh,sEH activator
CCOC(=O)c1c(NC(=O)C(c2ccccc2)c2ccccc2)sc2c1C1CCN2CC1,5,-21,21,-4.1*,0,2
O=C(Cc1ccccc1)Oc1ccc(N2C(=O)CCC2=O)cc1,-5,10,-10,0.44,-5,6
CCN1C(=O)c2ccccc2Sc2ccc(C(=O)N3CCC4(CC3)OCCO4)cc21,6,-14,14,/,/,/
COc1ccc(CCNCc2ccccn2)cc1OC,-8,36*,-36,0.53,4,-5
CC(=O)c1cccc(NC2=NCC(C)S2)c1 (stereo not given),3,-3,3,0.8,-8,5
CC(=NCCN1CCOCC1)c1c(O)n(Cc2ccccc2)c(=O)[nH]c1=O,9,0,0,1.4,-10,9
CN1C(=O)c2ccccc2Sc2ccc(C(=O)N3CCC4(CC3)OCCO4)cc21,-3,-157,157*,/,4,-4
CCn1c(O)c(C=Nc2ccc(N3CCOCC3)cc2)c(=O)n(CC)c1=S,31,10,-10,-4.5*,-8,8
CC(C)OC(=O)c1c(N)n(CC2CCCO2)c2nc3ccccc3nc12 (stereo not given),-24,-13,13,0.47,4,-7
O=c1c2ccccc2nc(-c2ccco2)n1-c1cccnc1,84*,4,-4,/,-14,13
CC(C)CC(=O)NC(Oc1ccc(Cl)cc1)C(Cl)(Cl)Cl (stereo not given),-7,-9,9,-6.2*,8,-10
CCOC(=O)C1=C(N)OC2=C(C(=O)CCC2)C12C(=O)Nc1ccccc12 (stereo not given),3,3,-3,-0.027,/,/
O=c1c2ccccc2nc(N2CCCC2)n1-c1ccc(Cl)cc1,-1,-9,9,-4.6*,/,/
O=C(O)[C@H]1C[C@@H]1[C@H](NP(=O)(c1ccccc1)c1ccccc1)c1ccccc1,/,/,/,-1.6,/,/
O=C(c1ccc(CNS(=O)(=O)c2ccccc2)cc1)N1CCC2(CC1)OCCO2,-15,11,-11,/,/,/
CC(C)[C@@]1(NC(=O)[C@@H]2C[C@@H]3c4cccc5[nH]cc(c45)C[C@H]3N(C)C2)O[C@@]2(O)[C@@H]3CCCN3C(=O)[C@H](Cc3ccccc3)N2C1=O,/,/,/,-5.4*,/,/
CC(=O)Nc1cc(C(=O)N2CCC3(CC2)OCCO3)ccc1Sc1ccc(C)cc1,2,-8,8,-0.28,4,-5
COCCCNC(=O)c1c(NC(=O)c2ccccc2)n(Cc2ccccc2)c2nc3ccccc3nc12,18,1,-1,-5.7*,-1,4
C[C@@]12N[C@@H](Cc3ccccc31)c1ccccc12,/,/,/,0.11,/,/
CCN(CC)CCNC(=O)c1c(O)c2ccccc2n(Cc2ccccc2)c1=O,-1,4,-4,-0.17,-3,2
CCN(CC)c1ccc(N=Cc2c(O)n(Cc3ccccc3)c(=O)[nH]c2=O)cc1,-11,-2,2,-4.3*,5,-2
O=c1c2ccccc2nc(-c2ccco2)n1-c1ccccn1,3,-4,4,0.24,2,-3
CCn1c(O)c(C=Nc2ccc(N3CCOCC3)c(Br)c2)c(=O)n(CC)c1=S,-9,-5,5,/,-2,2
CC(=O)OC1N=C(c2ccc(Cl)cc2)c2cc(Br)ccc2NC1=O (stereo not given),-5,-11,11,-2.5,-4,8
CCOC(=O)c1c(NC(=O)c2c(N)n(CCCOC)c3nc4ccccc4nc23)sc2c1CCCC2,-22,3,-3,0.2,6,-2
SMILES,HUVEC tox IL1B,IL1B NFkB inh,IL1B NFkB pot,Cav32 inh,sEH inh,sEH activator
CN1C(=O)C(=Cc2ccc(N3CCCCC3)o2)C(=O)N(C)C1=S,10,10,-10,-6.7*,-3,6
CCN(CC)CCN=Cc1c(O)n(CCC2=CCCCC2)c(=O)[nH]c1=O,89*,26,-26,1.1,23,-22
CC(C)[C@H]1C(=O)O[C@H](C(C)C)C(=O)N(C)[C@@H](C(C)C)C(=O)O[C@H](C(C)C)C(=O)N(C)[C@@H](C(C)C)C(=O)O[C@H](C(C)C)C(=O)N1C,/,/,/,-3.9*,/,/
CC(C)CCn1c(=O)c(C(=O)Nc2ccccc2S(N)(=O)=O)c(O)c2ccccc21,-9,39*,-39,-5.4*,8,-9
O=C1NC(=O)N(c2ccc3c(c2)OCO3)C(=O)/C1=C/c1ccc(N2CCCCC2)o1,-23,-28,28,-4.4,-8,6
CCCC(=O)NC(Oc1ccc(Cl)cc1Cl)C(Cl)(Cl)Cl (stereo not given),-13,-6,6,-1,-3,6
O=C(CNC(=O)c1ccccc1)Nc1ccc(Br)cc1C(=O)c1ccccc1,-8,-1,1,-6.9*,1,-3
CCCCn1c(=O)c(C(=O)Nc2cnccn2)c(O)c2ccccc21,-20,-6,5,-2.6*,4,-5
CCCNC(=O)c1c(N)n(CC2CCCO2)c2nc3ccccc3nc12 (stereo not given),-14,-6,6,-6.2*,-2,-2
CCC(C)NS(=O)(=O)c1ccc(OCC(=O)N2CCN(CC)CC2)cc1 (stereo not given),-34,-3,3,-0.085,-1,6
O=P(Nc1ccccc1Cl)(c1ccccc1)c1nc2c(s1)CCCC2 (stereo not given),24,-6,6,-5.9*,-6,9
COc1ccc(-n2c(SC)nc3ccccc3c2=O)cc1,-9,-2,2,-0.72,0,1
O=C(c1ccccc1F)c1cn(Cc2ccccc2)c2ccccc12,-5,7,-25,-3.6*,-16,18
CCOC(=O)C1=C(N)OC2=C(C(=O)CCC2)C12C(=O)N1c3c(ccc(C)c32)C(C)=CC1(C)C (stereo not given),/,/,/,-8.3*,/,/
O=C(CNC(=O)OCc1ccccc1)Nc1ccc(Br)cc1C(=O)c1ccccc1,-2,2,-2,-5.9*,19,-17
CCN1C[C@]2(CO)CC[C@H](OC)[C@@]34C5C[C@H]6[C@H](OC)C5[C@](O)(C[C@H]6OC)[C@@H](C(OC)C23)[C@@H]14 (stereo not given in full),/,/,/,-0.39,/,/
